Drawing on PubChem BioAssay (EPA / NIEHS), this text covers outcome and AC50 for 28 molecules.

Records with an inconclusive call do not appear. Activity calls are given as the source filed them. How the source made its calls, unless noted: active means hit-call score of the fitted dose curve at least 0.9, where 1 is the maximum; inactive means score below 0.9.

Assay [1] in a line: ATG_M_06_TRANS: Attagene TRANS-FACTORIAL HepG2 Assay for M06 Transcription Factor (Internal Marker) (AID 2282983; active means hit-call score of the fitted dose curve at least 0.9, where 1 is the maximum;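 further: reporter transcript level by RT-PCR then capillary electrophoresis fluorescence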). As to conditions: HepG2 Attagene TRANS M06 internal marker reporter. The gist of the method:
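Internal-marker background readout from a multiplexed TRANS reporter system in HepG2; 24 h dosing; mRNA induction quantified by RT-PCR plus capillary electrophoresis fluorescence; DMSO as negative control and baseline.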

The nature of assay [2]: ATG_M_32_TRANS: Attagene TRANS-FACTORIAL HepG2 Assay for M32 Transcription Factor (Internal Marker) (AID 2282984; active means hit-call score of the fitted dose curve at least 0.9, where 1 is the maximum;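 further: transcript level of a background control reporter unit measured by RT-PCR and capillary electrophoresis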). As to conditions: HepG2 Attagene TRANS M32 internal marker reporter. Summed up:
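HepG2 cells transiently transfected with GAL4-UAS reporter units, dosed for 24 hours. Reporter mRNA quantified by RT-PCR, 6-FAM labelling, HpaI digestion and capillary electrophoresis; internal-marker signal fitted upward relative to DMSO.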

The target of assay [3] is Transcriptional activator Myb (Homo sapiens) (UniProt P10242). Nature of the assay: ATG_Myb_CIS: Attagene CIS-FACTORIAL HepG2 Assay for human Myeloblastosis (Myb) Proto-Oncogene Transcription Factor (AID 2282986). The note with it: HepG2 Attagene CIS-FACTORIAL Myb reporter transcription; actives raise or lower the signal. Summed up:
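Transiently transfected HepG2 cells carrying a multiplexed cis-promoter reporter set report endogenous Myb activity after 24 h compound exposure. Reporter mRNA is read by RT-PCR with capillary electrophoresis of fluorescent products, fitted bidirectionally against DMSO.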

The target in assay [4] is Nuclear respiratory factor 1 (Homo sapiens) (UniProt Q16656). Kind of assay: ATG_NRF1_CIS: Attagene CIS-FACTORIAL HepG2 Assay for human Nuclear Respiratory Factor 1 (NRF1) Orphan Gene (AID 2282987). As to conditions: HepG2 NRF1 cis-element reporter, Attagene multiplex; actives raise or lower the signal. The gist of the method: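 HepG2 cells transiently transfected with multiple cis-regulated reporter units, exposed 24 h. Reporter mRNAs measured by RT-PCR, fluorescent labelling, HpaI digestion and capillary electrophoresis; bidirectional fitting against DMSO.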

Assay [5] can be described thus: ATG_NFI_CIS: Attagene CIS-FACTORIAL HepG2 Assay for human Nuclear Factor I (NFI) (AID 2282989). As to conditions: HepG2 cis-regulatory reporter, NFI response element transcription; actives raise or lower the signal. The gist of the method:
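Transient MRTU transfection of HepG2 → 24 h chemical dosing → total RNA, oligo(dT) RT → PCR, 6-FAM primer extension, HpaI cut → capillary electrophoresis. Endpoint fitted bidirectionally relative to DMSO.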

Assay [6] deals with Hepatocyte nuclear factor 4-alpha (Homo sapiens) (UniProt P41235). Nature of the assay: ATG_HNF4a_TRANS: Attagene TRANS-FACTORIAL HepG2 Assay for human Hepatocyte Nuclear Factor 4 alpha (HNF4a) (AID 2282982; active means hit-call score of the fitted dose curve at least 0.9, where 1 is the maximum). The note with it: HepG2 HNF4a transactivation reporter, mRNA readout. Summed up:
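HepG2 cells transiently transfected with HNF4a-Gal4 chimera and GAL4-UAS reporter units, dosed for 24 h. Reporter mRNA measured by RT-PCR, fluorescent primer extension and capillary electrophoresis; gain-of-signal fitted relative to DMSO.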

Assay [7] concerns the target Nuclear receptor subfamily 4 group A member 2 (Homo sapiens) (UniProt P43354). Nature of the assay: ATG_NURR1_TRANS: Attagene TRANS-FACTORIAL HepG2 Assay for human Nuclear Receptor Related Protein 1 (NURR1) (AID 2282985; active means hit-call score of the fitted dose curve at least 0.9, where 1 is the maximum). The note with it: HepG2 Attagene TRANS reporter, mRNA readout. The gist of the method:
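HepG2 cells transiently transfected with NURR1-Gal4 chimera and GAL4-UAS reporter units; after 24 hr compound exposure, reporter mRNA quantified by RT-PCR and capillary electrophoresis; gain of signal fitted against DMSO.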

Assay [8] addresses Oxysterols receptor LXR-beta (Homo sapiens) (UniProt P55055). Kind of assay: ATG_LXRb_TRANS: Attagene TRANS-FACTORIAL HepG2 Assay for human Liver X Receptor beta (LXRb) (AID 2282981; active means hit-call score of the fitted dose curve at least 0.9, where 1 is the maximum). As to conditions: HepG2 Attagene TRANS GAL4-LXRb reporter, mRNA. The gist of the method:
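HepG2 cells transiently transfected with GAL4-UAS reporter units for chimeric NR-Gal4 proteins, dosed for 24 h. Reporter transcripts measured by RT-PCR and capillary electrophoresis; gain-of-signal fitting relative to DMSO.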

Hepatocyte nuclear factor 4-alpha (Homo sapiens), sequence (P41235 whole entry, looked up, the tested form may be a part): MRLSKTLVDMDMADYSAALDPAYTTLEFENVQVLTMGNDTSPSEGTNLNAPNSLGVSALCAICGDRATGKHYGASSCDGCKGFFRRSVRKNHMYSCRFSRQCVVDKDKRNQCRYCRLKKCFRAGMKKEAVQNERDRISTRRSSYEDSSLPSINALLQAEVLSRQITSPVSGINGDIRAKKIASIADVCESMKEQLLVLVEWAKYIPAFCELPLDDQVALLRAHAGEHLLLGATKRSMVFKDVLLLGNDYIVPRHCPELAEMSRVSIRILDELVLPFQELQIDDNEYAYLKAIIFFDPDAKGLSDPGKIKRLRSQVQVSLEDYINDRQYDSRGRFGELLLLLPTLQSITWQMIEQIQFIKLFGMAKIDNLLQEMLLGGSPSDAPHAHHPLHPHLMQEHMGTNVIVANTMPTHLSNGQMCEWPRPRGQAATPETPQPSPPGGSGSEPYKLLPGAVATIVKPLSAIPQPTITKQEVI
Nuclear respiratory factor 1 (Homo sapiens), sequence (Q16656 whole entry, looked up): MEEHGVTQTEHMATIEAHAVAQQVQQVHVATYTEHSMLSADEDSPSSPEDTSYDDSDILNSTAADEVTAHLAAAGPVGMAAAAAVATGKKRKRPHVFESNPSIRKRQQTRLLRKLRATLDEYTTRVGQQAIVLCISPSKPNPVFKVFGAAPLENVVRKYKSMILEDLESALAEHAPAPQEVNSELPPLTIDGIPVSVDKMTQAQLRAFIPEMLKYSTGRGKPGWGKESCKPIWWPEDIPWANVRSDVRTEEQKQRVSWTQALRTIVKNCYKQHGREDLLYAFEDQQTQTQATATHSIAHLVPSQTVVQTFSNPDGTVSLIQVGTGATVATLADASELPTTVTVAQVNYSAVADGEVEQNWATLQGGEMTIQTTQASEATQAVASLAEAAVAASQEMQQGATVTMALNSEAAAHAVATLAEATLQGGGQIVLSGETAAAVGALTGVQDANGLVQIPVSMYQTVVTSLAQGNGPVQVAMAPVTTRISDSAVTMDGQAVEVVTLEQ
Nuclear receptor subfamily 4 group A member 2 (Homo sapiens), sequence (P43354 whole entry, looked up, the tested form may be a part): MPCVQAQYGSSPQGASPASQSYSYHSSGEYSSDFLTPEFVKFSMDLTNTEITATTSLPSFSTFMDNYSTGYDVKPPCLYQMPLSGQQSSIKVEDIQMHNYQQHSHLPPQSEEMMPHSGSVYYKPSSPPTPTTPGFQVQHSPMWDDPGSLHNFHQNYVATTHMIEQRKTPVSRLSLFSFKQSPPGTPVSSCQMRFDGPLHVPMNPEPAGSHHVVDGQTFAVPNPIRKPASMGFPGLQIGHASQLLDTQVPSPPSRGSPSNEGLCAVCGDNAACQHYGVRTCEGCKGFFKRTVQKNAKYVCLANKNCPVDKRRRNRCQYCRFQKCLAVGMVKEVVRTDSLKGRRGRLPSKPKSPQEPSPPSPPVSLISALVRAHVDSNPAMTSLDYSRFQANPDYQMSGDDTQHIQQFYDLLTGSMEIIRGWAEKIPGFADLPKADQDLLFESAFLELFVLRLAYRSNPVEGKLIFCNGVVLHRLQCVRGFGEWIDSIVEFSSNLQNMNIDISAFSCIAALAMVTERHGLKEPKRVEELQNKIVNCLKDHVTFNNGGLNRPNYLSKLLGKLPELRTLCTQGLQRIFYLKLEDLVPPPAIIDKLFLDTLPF
Transcriptional activator Myb (Homo sapiens), sequence (P10242 whole entry, looked up): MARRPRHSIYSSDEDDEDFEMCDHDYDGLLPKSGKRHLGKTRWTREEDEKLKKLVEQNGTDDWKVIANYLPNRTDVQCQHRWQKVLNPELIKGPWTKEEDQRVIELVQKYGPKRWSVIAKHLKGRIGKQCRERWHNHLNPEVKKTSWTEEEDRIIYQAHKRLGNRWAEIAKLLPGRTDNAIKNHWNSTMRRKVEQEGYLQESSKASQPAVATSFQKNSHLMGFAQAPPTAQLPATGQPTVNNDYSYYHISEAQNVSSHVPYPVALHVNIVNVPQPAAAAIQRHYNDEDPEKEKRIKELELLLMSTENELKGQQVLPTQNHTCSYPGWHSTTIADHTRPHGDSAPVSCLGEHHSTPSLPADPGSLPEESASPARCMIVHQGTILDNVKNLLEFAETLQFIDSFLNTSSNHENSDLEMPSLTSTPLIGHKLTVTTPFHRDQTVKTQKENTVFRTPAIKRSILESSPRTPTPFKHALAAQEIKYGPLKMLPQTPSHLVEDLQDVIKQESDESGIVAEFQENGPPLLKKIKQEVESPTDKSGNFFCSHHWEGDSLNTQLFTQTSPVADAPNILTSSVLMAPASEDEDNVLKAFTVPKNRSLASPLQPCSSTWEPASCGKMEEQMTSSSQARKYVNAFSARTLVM
Oxysterols receptor LXR-beta (Homo sapiens), sequence (P55055 whole entry, looked up, the tested form may be a part): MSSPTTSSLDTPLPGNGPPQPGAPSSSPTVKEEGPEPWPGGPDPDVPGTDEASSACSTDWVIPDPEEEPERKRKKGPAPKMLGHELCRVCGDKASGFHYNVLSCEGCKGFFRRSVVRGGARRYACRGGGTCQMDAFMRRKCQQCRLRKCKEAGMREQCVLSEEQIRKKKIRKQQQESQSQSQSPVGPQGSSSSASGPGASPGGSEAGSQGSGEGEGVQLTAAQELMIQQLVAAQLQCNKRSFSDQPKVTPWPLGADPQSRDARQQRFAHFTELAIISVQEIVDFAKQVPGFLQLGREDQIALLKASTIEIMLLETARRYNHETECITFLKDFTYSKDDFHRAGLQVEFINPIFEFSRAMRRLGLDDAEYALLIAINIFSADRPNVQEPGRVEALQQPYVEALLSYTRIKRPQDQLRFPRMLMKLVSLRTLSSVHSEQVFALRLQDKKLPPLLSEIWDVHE

Take `Cc1ccc(C)c(O)c1`: the molecule was classed as inactive in assay [1], in assay [2], in assay [3], in assay [4] and in assay [5].
For `C[C@](N)(Cc1ccc(O)c(O)c1)C(=O)O`, the outcome in assay [6], in assay [1], in assay [7], in assay [3], in assay [4] and in assay [5] was inactive.
As for `Clc1nc(Cl)c(Cl)c(Cl)c1Cl`, the outcome in assay [1], in assay [2], in assay [7], in assay [3], in assay [4] and in assay [5] was inactive.
`O=C(O)c1cccc(Oc2ccccc2)c1`: the outcome in assay [1], in assay [3], in assay [4] and in assay [5] was inactive.
In the case of `Cn1c(=O)c2c(ncn2C)n(C)c1=O`, the call in assay [6], in assay [2], in assay [7], in assay [3], in assay [4] and in assay [5] was inactive.
Take `CC(C)CC(C)(O)C#CC(C)(O)CC(C)C` (stereo not drawn): the molecule was called inactive in assay [3], in assay [4] and in assay [5].
For `CCNc1ccccc1`, the result in assay [1], in assay [7], in assay [3], in assay [4] and in assay [5] was inactive.
For the molecule `O=c1[nH]c2ccc(S(=O)CCN3CCC(Cc4ccc(F)cc4)CC3)cc2o1` (stereo not drawn), the molecule was classed as inactive in assay [8], in assay [1], in assay [7], in assay [3] and in assay [4]. Further, the AC50 in assay [5] was 100 µM (active).
For `CNS(=O)(=O)c1cc(C(=O)N2CCC(CCN3C4CCC3CC(n3c(C)nc5ccccc53)C4)(c3cccc(F)c3)CC2)c(Cl)cc1F` (stereo not drawn), the molecule was called inactive in assay [1], in assay [2], in assay [7], in assay [3], in assay [4] and in assay [5].
In the case of `CC(C)=CCCC(C)CCO` (stereo not drawn), the call in assay [6], in assay [1], in assay [2], in assay [3], in assay [4] and in assay [5] was inactive.
Consider `O=C(O)CCN(C1(C(=O)NO)CCCC1)S(=O)(=O)c1ccc(Oc2ccc(F)cc2)cc1`, for which the result in assay [6], in assay [3], in assay [4] and in assay [5] was inactive.
Turning to `CC(=O)OCCC(C)C`, the result in assay [8], in assay [1], in assay [7], in assay [3], in assay [4] and in assay [5] was inactive.
With `CC(=O)c1ccc2c(c1)[C@H](NC(=O)c1ccc(F)cc1)[C@@H](O)C(C)(C)O2`, the result in assay [8], in assay [2], in assay [3], in assay [4] and in assay [5] was inactive.
Turning to `O=C(O)CC(O)C(=O)O` (stereo not drawn), the molecule was classed as inactive in assay [1], in assay [3], in assay [4] and in assay [5].
As for `CC(C)CCCCCCOC(=O)c1ccc(C(=O)OCCCCCCC(C)C)c(C(=O)OCCCCCCC(C)C)c1`, the outcome in assay [1], in assay [3], in assay [4] and in assay [5] was inactive.
Consider `CC(C)=CCC/C(C)=C/CO`, for which the molecule was classed as inactive in assay [1], in assay [3], in assay [4] and in assay [5].
For `On1ccccc1=S`, the molecule was classed as inactive in assay [6], in assay [1], in assay [2], in assay [3], in assay [4] and in assay [5].
For `NC(=O)NO`, the outcome in assay [1], in assay [3], in assay [4] and in assay [5] was inactive.
Turning to `Cc1ccc(N)cc1O`, the outcome in assay [6], in assay [1], in assay [3], in assay [4] and in assay [5] was inactive.
`CCOCCOCCOCCO`: the call in assay [8], in assay [7], in assay [3], in assay [4] and in assay [5] was inactive.
For `CC[C@H]1OC(=O)[C@H](C)[C@@H](O[C@H]2C[C@@](C)(OC)[C@@H](O)[C@H](C)O2)[C@H](C)[C@@H](O[C@@H]2O[C@H](C)C[C@H](N(C)C)[C@H]2O)[C@](C)(O)C[C@@H](C)C(=O)[C@H](C)[C@@H](O)[C@]1(C)O`, the molecule was called inactive in assay [8], in assay [1], in assay [2], in assay [3], in assay [4] and in assay [5].
On to `Cc1ccc(O)cc1`, for which the result in assay [1], in assay [3], in assay [4] and in assay [5] was inactive.
`CCCCCCCCO`: the molecule was called inactive in assay [6], in assay [3], in assay [4] and in assay [5].
For `CCOC(=O)COc1ccc2c(c1)CC(NCC(O)c1cccc(Cl)c1)CC2` (stereo not drawn), the outcome in assay [2], in assay [7], in assay [3], in assay [4] and in assay [5] was inactive.
Consider `COC(=O)CC(=O)OC`, for which the outcome in assay [6], in assay [1], in assay [7], in assay [3], in assay [4] and in assay [5] was inactive.
For `CC1=CC(=O)CC(C)(C)C1`, the call in assay [1], in assay [3], in assay [4] and in assay [5] was inactive.
With `CC(C)(O)c1coc(S(=O)(=O)NC(=O)Nc2c3c(cc4c2CCC4)CCC3)c1`, the call in assay [8], in assay [2], in assay [7], in assay [3], in assay [4] and in assay [5] was inactive.
For the molecule `CCn1nc(Cc2ccccc2)cc1C1CCN(C[C@H]2C[C@H](N(C)[C@@H](C(=O)O)C(C)C)C[C@@H]2c2cccc(F)c2)CC1`, the result in assay [3], in assay [4] and in assay [5] was inactive.

The AC50 is the midpoint of the concentration-response curve, whichever way the signal moves.
